# HSP90 refold inh = HSP90 refolding inhibition in rabbit reticulocyte lysate. luciferase refolding luminescence, 3 h. inhibition, % at 5.6 µM. 290,000 tested, 0.91% active;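 active = inhibition above the screen-wide mean plus 3 SD, computed separately per campaign, cut at about 16% in these data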;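 also: inhibitors lower the luminescence because luciferase stays unfolded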
# TROY NFkB inh = blocks TROY-dependent signaling in reporter cells. Q293 LMP1-TROYcd NF-kB luciferase reporter, 4 h. inhibition, % at 10 µM. 360,000 tested, 0.98% active;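 active = compounds whose plate-normalised and pattern-corrected inhibition of the luciferase reporter signal at the single screening dose is 50% or more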
# TWEAK Fn14 block = inhibitors of TWEAK-Fn14 interaction signaling; TWEAK-stimulated Fn14 reporter cells, luciferase luminescence, 8 h; inhibition, % at 10 µM; 360,000 tested, 2% active; in the data active = inhibition above about 50%
# PPC-1+TRAIL kill = compounds killing PPC-1 cancer cells with TRAIL present (potentiator screen, no TRAIL-free arm); AID 1443; cell killing (% activity), % at 4 µM or 5 µM; PPC-1 cells + TRAIL, ATPLite viability luminescence; 220,000 tested, 0.41% active;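 active = cell killing above 50% in the first pass at 4 µM, then a duplicate retest at 5 µM averaging 50% or more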
# C8 TRAIL sens = sensitizes caspase-8 expressing cells to TRAIL | NB7+C8 cells + TRAIL, ATPlite viability luminescence | inhibition (viability loss, TRAIL sensitization), % at 10 µM | 360,000 tested, 1% active;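 active = compounds causing at least 50% loss of cell viability in the single-dose screen, relative to plate controls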
# Platelet DG rel = modulates dense granule release in human platelets; human platelet-rich plasma, SFLLRN dense granule ATP release, luminescence; inhibition, %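 (compounds screened at 7.5 µM in platelet-rich plasma)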; AID 1663; 300,000 tested, 0.22% active;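 active = mean replicate score, as percent of positive control, at or above 50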
# PPC-1 tox = PPC-1 cell cytotoxicity; shares compounds with PPC-1+TRAIL kill; PPC-1 viability, ATPlite luminescence, overnight; cytotoxicity, % at 5 µM; 1,200 tested, 50% active; AID 1447;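 active = reconfirmed compounds whose average cytotoxicity reaches 50% or more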
# A number is an active result; – = inactive; · = not tested or not shown. Hits are enriched below; roughly 3.5% of the tested compounds scored in any of these assays.
SMILES,HSP90 refold inh,TROY NFkB inh,TWEAK Fn14 block,PPC-1+TRAIL kill,C8 TRAIL sens,Platelet DG rel,PPC-1 tox
CCc1nnc(NC(=O)CSc2nc(C)cc(C)c2C#N)s1,–,–,–,74,73,–,74
Cc1ccc(S(=O)(=O)Nc2nc(-c3ccccc3)cs2)cc1,–,–,–,·,–,–,·
Cc1ccc(/C=N/Nc2nnc(Cl)c3ccccc23)cc1,–,–,–,78,86,–,78
CCOc1ccc(-c2ccc(SCC(=O)Nc3nnc(C)s3)nn2)cc1,–,–,–,73.5,62.4,–,74.7
O=C(Nc1nccs1)c1cnccn1,–,–,–,–,–,–,–
CCc1c(C)nc2ccc(Br)cc2c1Cl,–,–,–,–,–,–,·
Cc1ccc2[nH]c3c(N4CCOCC4)ncnc3c2c1,–,–,–,–,–,–,·
CC1=C(C(=O)N(C(C)C)C(C)C)CC(CC(=O)NCc2ccco2)C(=O)N1CCCN1CCCC1=O (stereo not drawn),·,–,–,·,–,·,·
COc1ccc(-n2ncc3c2CC(C)(C)CC3NC(=O)C2CCN(C(C)=O)CC2)cc1 (stereo not drawn),–,–,–,·,–,–,·
CC(C)NC(=O)c1c(CSc2ccccc2)noc1C(=O)NCc1ccccc1,·,–,–,–,–,–,·
Clc1ccc(-c2nc3nc4ccccc4nc3n2Cc2ccco2)cc1,–,–,59,–,–,·,–
Cc1ccccc1NC(=O)CN1C(=O)NC2(CCc3ccccc32)C1=O (stereo not drawn),·,–,–,·,–,·,·
O=C(Nc1ccc2ccccc2c1)c1cnccn1,–,–,–,–,–,–,·
O=c1c(-c2ccccc2)c(O)c2cccc3c2n1CCC3,–,–,–,–,–,–,·
O=C(CNc1cccc([N+](=O)[O-])c1)NC(=O)NC1CCCCC1,·,–,–,·,–,·,·
Cc1ccc2c(c1)C(=O)N1c3cc(C)c(C)cc3NC(=O)C1C(=O)N2 (stereo not drawn),·,–,–,·,–,·,·
Cc1ccc(-c2ccc(NC(=O)C3C4C=CC(C4)C3C(=O)O)cc2)o1 (stereo not drawn),–,–,–,–,–,–,–
C[C@H](CO)N1C[C@H](C)[C@@H](CN(C)C(=O)Nc2ccc(C(F)(F)F)cc2)Oc2ccc(NC(=O)C3CCCCC3)cc2C1=O,·,–,–,·,–,·,·
CCCCCCCn1c2c(c(=N)c3c1CCC3)CCCC2,–,–,60.6,–,–,–,–
Cc1onc(-c2ccccc2)c1C(=O)NCc1ccccc1F,–,–,–,·,–,–,·
CCC(CC)NC(=O)COC(=O)CCC(=O)c1ccc(Cl)cc1,–,–,–,–,–,–,·
CCCCCCCCCn1ccc(=N)cc1,–,54.1,–,–,–,–,–
O=C(Nc1nccs1)c1ccc(-c2ccc(Cl)cc2)o1,–,–,–,59.5,80.5,–,60.9
CCc1ccc(-c2ccc(SCC(=O)NCC3CCCO3)nn2)cc1 (stereo not drawn),–,–,–,–,59.0,–,–
Cc1ccc(C#N)c(SCC(=O)Nc2nccs2)n1,–,–,–,54,–,–,59
SMILES,HSP90 refold inh,TROY NFkB inh,TWEAK Fn14 block,PPC-1+TRAIL kill,C8 TRAIL sens,Platelet DG rel,PPC-1 tox
Cc1ccc(-c2nc(-c3ccccn3)no2)cc1Cl,63.9,82.1,103.7,88.5,87.3,–,87.7
Cc1cccnc1CNC(=O)C1(C)CCCN1CC(C)C (stereo not drawn),·,–,–,·,–,·,·
COCCN(C(=O)c1snc(C(N)=O)c1N)C(C(=O)NC1CCCCC1)c1ccc(OC)c(OC)c1 (stereo not drawn),–,–,–,·,–,–,·
CN(C)/C=C/C(=O)c1ccc2noc(-c3ccc(F)cc3)c2c1,–,–,–,·,–,·,·
O=C(NCCc1ccc(Cl)cc1)c1cccc(S(=O)(=O)N2CCCC2)c1,·,–,–,·,–,·,·
COc1cc(-c2[nH]nc3c2C(c2ccoc2)C(C#N)=C(N)O3)cc(OC)c1OC (stereo not drawn),–,–,–,–,–,·,–
CCOCCCNC(=O)C1CCN(S(=O)(=O)c2ccc(C)cc2)CC1,–,–,–,–,–,–,–
COC(=O)c1c(-c2ccc(OC)c(OC)c2)csc1N,–,–,–,–,–,–,·
CN1CCCC(C)(C(=O)Nc2ccc3scnc3c2)C1 (stereo not drawn),·,–,–,·,–,·,·
c1ccc(-c2ccc(-c3nc(-c4ccccn4)no3)cc2)cc1,78.0,89.3,106.1,90.2,90.4,94.8,90.1
O=C1C=C(Nc2ccccc2)C(=O)c2ccccc21,–,–,–,–,–,–,–
CCN(C(=O)c1ccco1)c1nnc(-c2ccc(OC)cc2)s1,–,–,–,68,69,–,70
Cc1ccc(C(=O)Nc2ccc3c(c2)OCCO3)o1,–,–,–,62,54,–,59
CCN(CC)CCCNc1nc2cc(OC)c(OC)cc2c2nc(-c3ccccc3)nn12,–,–,–,–,–,–,–
CCn1nnc(NC(=O)c2ccc(C(C)(C)C)cc2)n1,–,–,–,57.4,77.9,–,–
CC(=O)Nc1sc(C)c(C)c1C(=O)OCC(=O)Nc1ccccc1C(F)(F)F,·,–,–,·,–,·,·
C=CCn1c(N)cc(=O)nc1SC(C)C(=O)Nc1cccc2ccccc12 (stereo not drawn),–,–,–,–,–,·,–
O=C(N/N=C/c1ccc[nH]1)c1ccccc1[N+](=O)[O-],–,–,–,–,–,–,·
CCOc1ccc(-c2cc(C(=O)O)c3ccccc3n2)cc1,–,–,–,77,83,–,77
COc1ccc(-c2cc(=Nc3ccc(C(=O)O)cc3)c3cc(C)ccc3o2)cc1,–,–,72,–,–,–,–
C[C@H](NC(=O)c1nc[nH]c1C(=O)N(C)CCO)c1ccccc1,·,–,–,·,–,·,·
Cc1ccc2nc(-c3ccccn3)oc2c1,–,–,53,65,67,–,65
N#Cc1ccccc1N1CCN(C(=O)c2ccc(NC(=O)c3ccc(Br)o3)cc2)CC1,·,–,–,·,–,·,·
Cc1cc(C(=O)Nc2ccc3c(c2)OCCO3)co1,–,–,–,–,–,–,–
O=c1cc(-c2ccccc2)[nH]c2nc3ccccc3n12,–,–,55,70,84,–,65
COc1ccc(-n2cnnc2SCC(=O)c2cc(C)n(Cc3cccs3)c2C)cc1,–,–,–,–,–,·,–
C[C@@H]1COc2cc(N3CC[C@H](O)C3)ccc2S(=O)(=O)N1,·,–,–,·,–,·,·
CCOCC(=O)Nc1nc2ccc(C)cc2s1,–,–,–,–,–,–,·
CCN(CC)c1ccc(N=Cc2ccc(N(CC)CC)cc2O)cc1,–,–,–,–,–,–,–
COc1ccc(CNC(=O)Cn2nc(C(F)(F)F)c3c2CCC3)cc1,–,–,–,–,–,–,·
